About 7,900 targets were measured; listed, in parts, are those with a hit and a random draw of the rest. About 0.6% of all pairs of compound and target were hits. A number with no mark means an inactive call.

In the supplement of paper PMC10849652 one finds log2 fold change data, which are given here for 17 targets.

Test in all cases: log2 fold change, soluble protein after heating vs DMSO (PISA); higher = thermal stabilisation; K562 cells, 10 uM, 30 min; active = over 0.2 and 3.5 SD of the protein, either way, in both replicates (recomputed)
Compound in one test: CON(C)C(=O)N1N=C(c2cc(F)ccc2F)S[C@@]1(CCCN)c1ccccc1 [filanesib]
The procedure, abridged: (§1)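 Soluble protein was quantified by TMTpro 16plex LC-MS/MS after channel sums were equalised. It was obtained as the supernatant after 21,000xg for 90 min from pooled aliquots of K562 cells (2×10^6 cells/mL, 10 μM compound, 30 min) heated for 3 min across 48°C-58°C and extracted in PBS with 0.5% NP-40 at 4°C. Thermal stability values are relative to control samples and come from duplicates. They are given as log2 fold changes.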

Compound in a further test: CO[C@H]1C[C@@H]2CC[C@@H](C)[C@@](O)(O2)C(=O)C(=O)N2CCCC[C@H]2C(=O)O[C@H]([C@H](C)C[C@@H]2CC[C@H](n3cnnn3)[C@H](OC)C2)CC(=O)[C@H](C)/C=C(\C)[C@@H](O)[C@@H](OC)C(=O)[C@H](C)C[C@H](C)/C=C/C=C/C=C/1C [zotarolimus]
The procedure, abridged:
as §1

Compound in the next test: COc1cc(C(=O)O)ccc1NC(=O)[C@@H]1N[C@@H](CC(C)(C)C)[C@](C#N)(c2ccc(Cl)cc2F)[C@H]1c1cccc(Cl)c1F [idasanutlin]
The procedure, abridged:
as §1

Compound in a further test: COc1cc(Nc2ncc3c(n2)-c2ccc(Cl)cc2C(c2c(F)cccc2OC)=NC3)ccc1C(=O)O [alisertib]
The gist of the method:
as §1

Compound in test [1]: COc1cc2nc(-c3cc(F)ccc3O)nc(N[C@@H]3CNC[C@H]3C(C)(C)O)c2cc1OC
The procedure, abridged:
as §1

Compound in a further test: COc1cc2ncnc(Nc3ccc(F)c(Cl)c3)c2cc1OCCCN1CCOCC1 [gefitinib]
The procedure, abridged:
as §1

Compound in test [2]: COc1cccc2cc(-c3nc([C@H]4CC[C@H](C(=O)O)CC4)n4ncnc(N)c34)[nH]c12
The procedure, abridged:
as §1

Compound in the next test: CS(=O)(=O)CCNCc1ccc(-c2ccc3ncnc(Nc4ccc(OCc5cccc(F)c5)c(Cl)c4)c3c2)o1 [lapatinib]
The gist of the method: as §1

Compound in the next test: CS(=O)(=O)N1CCN(Cc2cc3nc(-c4cccc5[nH]ncc45)nc(N4CCOCC4)c3s2)CC1 [pictilisib]
The procedure, abridged: as §1

Compound in test [3]: COC1=CC=C(C=C1)CN2C=CC3=C2C=C(C=C3)C(=O)NO
The procedure, abridged: as §1

Chain of UniProt Q86UA6 (Q86UA6 whole entry, looked up): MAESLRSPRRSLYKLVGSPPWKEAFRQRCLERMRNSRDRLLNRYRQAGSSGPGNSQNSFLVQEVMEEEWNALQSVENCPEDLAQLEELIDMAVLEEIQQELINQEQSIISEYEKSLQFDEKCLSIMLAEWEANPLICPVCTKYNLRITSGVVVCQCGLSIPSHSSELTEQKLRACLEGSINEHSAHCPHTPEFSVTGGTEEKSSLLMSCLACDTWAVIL
Chain of UniProt P43003 (P43003 whole entry, looked up): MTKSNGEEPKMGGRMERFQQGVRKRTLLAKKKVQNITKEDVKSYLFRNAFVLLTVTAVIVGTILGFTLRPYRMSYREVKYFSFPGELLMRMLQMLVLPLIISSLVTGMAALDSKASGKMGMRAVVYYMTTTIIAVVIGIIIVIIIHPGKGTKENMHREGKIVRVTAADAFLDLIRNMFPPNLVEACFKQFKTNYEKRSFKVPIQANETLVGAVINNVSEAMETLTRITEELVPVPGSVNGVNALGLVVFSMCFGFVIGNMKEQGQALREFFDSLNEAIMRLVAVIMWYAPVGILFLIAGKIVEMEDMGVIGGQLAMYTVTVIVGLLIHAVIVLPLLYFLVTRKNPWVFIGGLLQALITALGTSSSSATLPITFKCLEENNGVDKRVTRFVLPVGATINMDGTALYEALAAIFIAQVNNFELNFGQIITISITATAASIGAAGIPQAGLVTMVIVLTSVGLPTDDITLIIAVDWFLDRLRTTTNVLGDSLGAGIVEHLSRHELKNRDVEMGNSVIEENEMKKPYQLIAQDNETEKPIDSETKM
Chain of UniProt O75582 (O75582 whole entry, looked up): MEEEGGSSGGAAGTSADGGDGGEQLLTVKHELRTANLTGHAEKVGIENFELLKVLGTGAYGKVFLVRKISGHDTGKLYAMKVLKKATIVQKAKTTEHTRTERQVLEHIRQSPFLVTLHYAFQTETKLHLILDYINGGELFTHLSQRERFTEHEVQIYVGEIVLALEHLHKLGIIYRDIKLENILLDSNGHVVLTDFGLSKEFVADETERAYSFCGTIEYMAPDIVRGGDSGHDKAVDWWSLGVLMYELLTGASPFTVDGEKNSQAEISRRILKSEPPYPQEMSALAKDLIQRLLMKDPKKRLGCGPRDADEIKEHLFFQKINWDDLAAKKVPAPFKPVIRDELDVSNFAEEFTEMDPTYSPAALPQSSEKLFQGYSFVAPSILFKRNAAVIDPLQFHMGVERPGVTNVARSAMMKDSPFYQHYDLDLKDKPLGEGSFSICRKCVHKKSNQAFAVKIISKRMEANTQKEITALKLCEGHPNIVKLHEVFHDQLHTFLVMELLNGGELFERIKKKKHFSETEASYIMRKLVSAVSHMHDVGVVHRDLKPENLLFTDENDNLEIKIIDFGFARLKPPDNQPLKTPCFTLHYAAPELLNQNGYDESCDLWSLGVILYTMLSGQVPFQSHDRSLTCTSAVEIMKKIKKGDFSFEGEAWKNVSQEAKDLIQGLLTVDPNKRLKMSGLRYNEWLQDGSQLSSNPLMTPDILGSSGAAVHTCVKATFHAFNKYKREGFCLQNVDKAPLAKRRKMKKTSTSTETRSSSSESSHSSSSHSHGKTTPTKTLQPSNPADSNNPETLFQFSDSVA
Chain of UniProt Q9Y3L5 (Q9Y3L5 whole entry, looked up): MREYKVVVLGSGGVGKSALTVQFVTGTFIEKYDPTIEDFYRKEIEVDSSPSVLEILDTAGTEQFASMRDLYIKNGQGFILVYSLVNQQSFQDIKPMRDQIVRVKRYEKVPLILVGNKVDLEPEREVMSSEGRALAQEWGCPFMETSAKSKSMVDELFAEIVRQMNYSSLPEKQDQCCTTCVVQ
Chain of UniProt Q96NL6 (Q96NL6 whole entry, looked up): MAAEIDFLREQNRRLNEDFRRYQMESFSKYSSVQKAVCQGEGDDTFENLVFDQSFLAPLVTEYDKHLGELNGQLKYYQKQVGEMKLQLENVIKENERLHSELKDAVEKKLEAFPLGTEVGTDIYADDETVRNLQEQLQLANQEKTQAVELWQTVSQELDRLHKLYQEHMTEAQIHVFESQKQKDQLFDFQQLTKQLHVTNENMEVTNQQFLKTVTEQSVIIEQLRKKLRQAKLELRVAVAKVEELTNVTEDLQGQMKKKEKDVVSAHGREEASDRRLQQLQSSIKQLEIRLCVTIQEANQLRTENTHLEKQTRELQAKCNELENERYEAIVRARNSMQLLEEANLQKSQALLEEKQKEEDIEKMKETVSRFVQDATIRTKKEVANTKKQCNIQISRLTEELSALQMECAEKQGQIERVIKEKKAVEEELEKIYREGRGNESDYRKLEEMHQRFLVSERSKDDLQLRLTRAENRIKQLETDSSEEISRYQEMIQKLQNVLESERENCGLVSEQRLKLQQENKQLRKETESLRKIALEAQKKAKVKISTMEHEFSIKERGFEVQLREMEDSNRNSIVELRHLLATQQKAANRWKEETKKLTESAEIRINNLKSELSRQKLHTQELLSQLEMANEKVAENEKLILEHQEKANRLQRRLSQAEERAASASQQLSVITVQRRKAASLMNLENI
Chain of UniProt Q96EU6 (Q96EU6 whole entry, looked up): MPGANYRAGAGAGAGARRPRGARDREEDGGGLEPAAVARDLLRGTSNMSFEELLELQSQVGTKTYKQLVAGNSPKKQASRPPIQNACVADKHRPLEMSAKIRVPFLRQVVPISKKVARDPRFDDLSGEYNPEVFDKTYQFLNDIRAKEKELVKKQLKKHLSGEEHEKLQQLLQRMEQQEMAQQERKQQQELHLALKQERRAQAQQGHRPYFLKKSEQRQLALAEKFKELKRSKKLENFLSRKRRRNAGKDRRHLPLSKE
Chain of UniProt O95716 (O95716 whole entry, looked up): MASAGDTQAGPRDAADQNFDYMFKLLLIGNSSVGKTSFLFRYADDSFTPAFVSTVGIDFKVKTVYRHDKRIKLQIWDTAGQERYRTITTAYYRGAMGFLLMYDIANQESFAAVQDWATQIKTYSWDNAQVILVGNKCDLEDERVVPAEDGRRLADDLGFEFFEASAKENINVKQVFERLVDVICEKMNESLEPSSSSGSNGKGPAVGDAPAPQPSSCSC
Chain of UniProt P60903 (P60903 whole entry, looked up): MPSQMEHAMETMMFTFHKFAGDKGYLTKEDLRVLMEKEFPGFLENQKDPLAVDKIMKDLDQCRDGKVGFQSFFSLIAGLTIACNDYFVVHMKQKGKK
Chain of UniProt Q96GF1 (Q96GF1 whole entry, looked up): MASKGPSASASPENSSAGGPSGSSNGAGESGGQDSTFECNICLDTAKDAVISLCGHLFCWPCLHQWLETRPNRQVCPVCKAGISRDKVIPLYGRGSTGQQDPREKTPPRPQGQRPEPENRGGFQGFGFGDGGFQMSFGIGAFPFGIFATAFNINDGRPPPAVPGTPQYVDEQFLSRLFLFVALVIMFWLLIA
Chain of UniProt O00560 (O00560 whole entry, looked up): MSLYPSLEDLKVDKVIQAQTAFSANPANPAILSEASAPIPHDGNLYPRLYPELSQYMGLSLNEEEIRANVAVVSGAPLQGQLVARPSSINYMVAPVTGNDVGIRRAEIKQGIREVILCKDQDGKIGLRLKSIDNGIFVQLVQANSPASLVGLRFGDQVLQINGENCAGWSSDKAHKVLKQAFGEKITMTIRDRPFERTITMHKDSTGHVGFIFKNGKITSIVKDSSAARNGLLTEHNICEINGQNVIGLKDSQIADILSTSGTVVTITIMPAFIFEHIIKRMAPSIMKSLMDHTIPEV
Chain of UniProt Q86X27 (Q86X27 whole entry, looked up): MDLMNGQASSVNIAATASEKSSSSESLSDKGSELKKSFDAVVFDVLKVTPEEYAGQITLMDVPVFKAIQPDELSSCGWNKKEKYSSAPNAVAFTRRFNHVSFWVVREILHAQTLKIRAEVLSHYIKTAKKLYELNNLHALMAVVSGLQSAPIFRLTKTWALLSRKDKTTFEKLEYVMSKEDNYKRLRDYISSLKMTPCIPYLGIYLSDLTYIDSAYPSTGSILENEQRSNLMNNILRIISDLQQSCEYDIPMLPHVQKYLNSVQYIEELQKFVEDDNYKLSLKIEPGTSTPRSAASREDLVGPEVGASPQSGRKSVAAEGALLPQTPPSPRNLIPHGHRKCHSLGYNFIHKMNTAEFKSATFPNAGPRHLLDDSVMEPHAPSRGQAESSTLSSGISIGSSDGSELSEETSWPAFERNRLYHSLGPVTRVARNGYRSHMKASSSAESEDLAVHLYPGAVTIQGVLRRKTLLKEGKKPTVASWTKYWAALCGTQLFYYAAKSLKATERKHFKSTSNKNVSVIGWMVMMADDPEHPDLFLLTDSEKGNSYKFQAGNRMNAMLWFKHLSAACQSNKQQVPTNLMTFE
Chain of UniProt A6NEQ0 (A6NEQ0 whole entry, looked up): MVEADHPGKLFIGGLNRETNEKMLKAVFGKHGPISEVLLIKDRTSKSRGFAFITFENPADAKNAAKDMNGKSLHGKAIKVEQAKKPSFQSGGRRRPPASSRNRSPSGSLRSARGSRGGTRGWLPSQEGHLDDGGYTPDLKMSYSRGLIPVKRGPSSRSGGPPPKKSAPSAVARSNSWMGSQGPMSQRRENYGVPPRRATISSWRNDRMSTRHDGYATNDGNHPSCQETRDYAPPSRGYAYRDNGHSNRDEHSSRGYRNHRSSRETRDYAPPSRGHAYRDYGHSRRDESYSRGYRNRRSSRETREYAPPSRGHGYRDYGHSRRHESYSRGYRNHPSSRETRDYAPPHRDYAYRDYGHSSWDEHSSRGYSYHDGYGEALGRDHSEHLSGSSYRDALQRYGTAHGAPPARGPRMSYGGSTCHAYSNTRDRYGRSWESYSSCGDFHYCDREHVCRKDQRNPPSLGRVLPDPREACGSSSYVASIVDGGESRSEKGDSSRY
Chain of UniProt Q9H4P4 (Q9H4P4 whole entry, looked up): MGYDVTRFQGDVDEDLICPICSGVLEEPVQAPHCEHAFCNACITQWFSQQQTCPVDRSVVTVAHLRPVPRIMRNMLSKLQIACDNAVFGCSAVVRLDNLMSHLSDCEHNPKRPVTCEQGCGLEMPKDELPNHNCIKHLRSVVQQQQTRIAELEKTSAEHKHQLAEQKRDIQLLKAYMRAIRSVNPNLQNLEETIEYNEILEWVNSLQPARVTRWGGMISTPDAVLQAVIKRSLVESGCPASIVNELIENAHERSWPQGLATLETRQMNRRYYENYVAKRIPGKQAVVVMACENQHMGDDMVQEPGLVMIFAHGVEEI

Take RAP2C (UniProt Q9Y3L5): the log2 fold change was -0.011 with filanesib; -0.031 with zotarolimus; 0.008 in the test with idasanutlin; -0.073 with alisertib; 0.016 in test [1]; -0.01 with gefitinib. The log2 fold change in [2] was 0.031; with lapatinib, 0.1; in the test with pictilisib, -0.799 (active).

On to RPS3A (UniProt D6R9B6), for which the log2 fold change in the test with filanesib is 0.228; in the test with idasanutlin it was 0.079.

For RRP36 (UniProt Q96EU6), the log2 fold change with filanesib was 0.372; with zotarolimus, -0.054; in the test with idasanutlin, 0.203; in the test with alisertib, -0.217; in test [1], 0.01; in the test with gefitinib, -0.042. Further, the log2 fold change is -0.268 in test [2], 0.088 in the test with lapatinib and -0.181 with pictilisib.

Take RPAIN isoform 8 (UniProt Q86UA6): the log2 fold change is -0.055 in test [3]; 0.006 with filanesib; 0.028 with zotarolimus; 0.109 in the test with idasanutlin; -0.061 in test [1]; -0.063 with lapatinib.

As for RNF185 (UniProt Q96GF1), the log2 fold change was 0.117 in the test with zotarolimus; -0.143 in the test with idasanutlin; -0.145 with alisertib; -0.175 in [1]; 0.007 in the test with gefitinib; -0.016 in [2]. In addition, the log2 fold change in the test with lapatinib was -0.111; with pictilisib, 0.076.

As for RALGPS2 (UniProt Q86X27), the log2 fold change in [3] was 0.246; with zotarolimus, 0.038; with idasanutlin, -0.062; in the test with alisertib, 0.109; in test [2], 0.132; with pictilisib, 0.165.

Turning to RBM26 isoform 3 (UniProt Q5T8P6), the results for the log2 fold change with filanesib and in the test with idasanutlin were 0.004 and 0.167, respectively.

Take S100A10 (UniProt P60903): the log2 fold change with filanesib is -0.143; with zotarolimus it was -0.045; in the test with idasanutlin it was 0.165; in test [1], 0.093; in the test with gefitinib it was 0.305; with lapatinib, 0.01. Further, the log2 fold change in the test with pictilisib was -0.056.

Take RNF26 (UniProt Q9BY78): in the test with pictilisib, the log2 fold change is 0.065.

With SEMG2 (UniProt Q02383), the log2 fold change is -0.002 with filanesib; -0.021 with zotarolimus; -0.135 with idasanutlin; 0.005 with alisertib; -0.008 with gefitinib; 0.063 in [2]. For the same target, the log2 fold change in the test with pictilisib was -0.021.

With SLC1A3 (UniProt P43003), the log2 fold change in the test with zotarolimus is -0.097; in the test with idasanutlin it was 0; with alisertib, 0.017; in [1], 0.118; with gefitinib, -0.023; in [2] it was 0.012. Further, the log2 fold change in the test with lapatinib is -0.03; in the test with pictilisib, 0.02.

In the case of RPS6KA5 (UniProt O75582), the log2 fold change is -0.276 in test [3]; -0.076 in the test with alisertib; -0.185 in [1]; 0.131 in [2]; 0.057 with lapatinib.

Take SCLT1 (UniProt Q96NL6): the log2 fold change in test [3] is 0.433 (active); with filanesib it was -0.063; with zotarolimus, 0.079; with alisertib, -0.205; with gefitinib, -0.022; in test [2], 0.046. For the same target, the log2 fold change with pictilisib was 0.185.

RAB3D (UniProt O95716): the log2 fold change was -0.08 with zotarolimus; 0.026 in the test with idasanutlin; 0.007 with alisertib; 0.002 in [1]; 0.243 in the test with gefitinib; -0.07 in test [2]. Also, the log2 fold change was 0.002 in the test with lapatinib and -0.153 with pictilisib.

In the case of RBMY1E (UniProt A6NEQ0), the log2 fold change is 0.078 in [3]; 0.083 with zotarolimus; -0.035 in the test with alisertib; -0.476 (active) in [1]; -0.07 in the test with gefitinib; 0.126 in test [2]. In addition, the log2 fold change in the test with lapatinib is 0.044; with pictilisib, 0.015.

Regarding RNF41 (UniProt Q9H4P4), in the test with idasanutlin, the log2 fold change was -0.031.

Take SDCBP isoform 2 (UniProt O00560): the log2 fold change in the test with filanesib is -0.08; in the test with alisertib it was -0.236; in test [1], 0.045; with gefitinib, -0.054; in test [2], 0.034; with lapatinib it was -0.04. Moreover, the log2 fold change with pictilisib was 0.228.
